PV pol inh – poliovirus RNA polymerase inhibition. hit rate 0.66% among 150,000. poliovirus polymerase elongation, fluorescence polarization; hits give low values. P03300. % elongation, % (compound at 16.7 µg/mL); in the data active means % elongation below about 90%
MbtI inh – MbtI salicylate synthase inhibition | P9WFX0 | purified MbtI enzyme, fluorescence intensity read-out | inhibition, % (concentration not given with the values) | hit rate 0.89% among 100,000; in the data active means inhibition mostly above about 56%, no sharp cut-off; inactive means mostly below about 77%
Mtb MenB inh – inhibitors of Mycobacterium tuberculosis MenB enzyme. AID 540299. MenB enzyme assay, absorbance read-out. hit rate 0.43% among 100,000. inhibition, % (no concentration beside the values). P9WNP5; in the data active means inhibition above about 21%, passing the limit was not always enough
Target sequence (P9WNP5 whole entry, looked up): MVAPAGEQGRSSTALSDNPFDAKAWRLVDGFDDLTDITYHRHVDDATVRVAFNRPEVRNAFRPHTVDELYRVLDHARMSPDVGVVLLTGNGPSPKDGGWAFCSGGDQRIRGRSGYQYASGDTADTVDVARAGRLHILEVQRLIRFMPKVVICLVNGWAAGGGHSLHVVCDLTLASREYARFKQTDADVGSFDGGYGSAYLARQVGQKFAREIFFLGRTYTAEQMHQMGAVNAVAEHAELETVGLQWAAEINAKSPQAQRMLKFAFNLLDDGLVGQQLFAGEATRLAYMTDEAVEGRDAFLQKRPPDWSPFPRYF
Large screens that a line does not name were inactive; ! = a repeat was not active. An excerpt weighted towards active compounds, which were near 1.4% of everything screened.

Cc1c(P(=S)(N2CCOCC2)N2CCOCC2)cc(C#N)n1C	PV pol inh 80, MbtI inh 94
Cc1cc2c(cc1C)NC(=O)CC(c1ccccc1O)=N2	none
O=S(=O)(c1ccc2oc(=S)n(CN3CCOCC3)c2c1)N1CCOCC1	PV pol inh 62
Cc1cccc(NC(=O)N2CCCC2C(=O)O)c1 (stereo not given)	none
CCC(=O)Nc1ccc2nc(C3CC3)n(Cc3ccc(Cl)cc3)c(=O)c2c1	Mtb MenB inh 31
N/C(Cc1nc2ccccc2[nH]1)=N\O	Mtb MenB inh 44
Cc1c(NC(=O)NCc2cccnc2)sc2nc3n(c(=O)c12)CCC(C)CC3 (stereo not given)	none
O=C(NC1CCCc2ccccc21)c1ncoc1-c1cccs1 (stereo not given)	none
Cc1cc(NC(=O)OC2CCCC2)ccc1NC(=O)OC1CCCCC1	none
Cc1cccc(-n2nc3c(c2NC(=O)Nc2cccc(Cl)c2)CSC3)c1	none
O=c1oc2c3ccccc3oc(=O)c2c2ccccc12	none
Cc1ccc(C)n1-c1ccsc1C(=O)O	PV pol inh 48
CCOc1nc2cccnc2n(C(C)C(=O)N(CC)c2cccc(C)c2)c1=O (stereo not given)	none
O=C(NCCCn1ccnc1)c1ccccc1Cl	none
S=c1[nH]nc2ccccn12	MbtI inh 92!
O=C(NCc1ccco1)C(Sc1ccccc1)c1ccccc1 (stereo not given)	Mtb MenB inh 32.7
S=c1[nH]nc(/N=C/c2ccc(Br)cc2)n1Cc1ccccc1	none
CCn1c2ccccc2c2cc(NC(=O)C(C)N3CC(C)OC(C)C3)ccc21 (stereo not given)	none
O=C1NC(=S)N(c2ccccc2)C(=O)/C1=C/C=C/c1ccco1	none
CNC(=O)Oc1c(Br)cc2sc(=O)oc2c1Br	MbtI inh 100
COc1ccccc1OCc1nnc(SCCN2CCOCC2)o1	none
O=C(c1ccccc1)N1CCn2c1nc1ccccc12	none (no result: MbtI inh)
COC(=O)CC1C(=O)NCCN1C(=O)CSc1nc2ccccc2s1 (stereo not given)	MbtI inh 97.2
Cc1nc2sccn2c1-c1nc(-c2ccc(Br)o2)c(C(=O)c2ccc3c(c2)OCCO3)s1	MbtI inh 98.0
Cc1n[nH]c(=S)n1CC1CCCO1 (stereo not given)	none
COc1cc(C)c(S(N)(=O)=O)c(S(N)(=O)=O)c1	none (no result: PV pol inh, Mtb MenB inh)
O=C(c1c[nH]c2c(F)cccc2c1=O)N1CCNCC1	none
Cc1ccc(N(C(=O)c2cccc(C)c2)S(=O)(=O)c2ccc(Cl)cc2)cc1	none (no result: MbtI inh, Mtb MenB inh)
O=C(c1cc(-c2ccc(Cl)cc2)n[nH]1)N1CCCC1	none
O=C1c2ccccc2C(=O)N1CN1C(=O)c2ccccc2C1=O	none (no result: PV pol inh)
COC(=O)c1c(-c2cccs2)csc1NC(=O)COc1ccc(C(C)(C)C)cc1	PV pol inh 80 (no result: MbtI inh, Mtb MenB inh)
C=C(C)NC(=S)Nc1nccs1	none
COc1ccc(-c2sc(C(=O)O)cc2C)cc1	none
Cc1nc2[nH]n(-c3ccccc3)c(=O)c2c(C)c1CCC(=O)Nc1ccccc1	none
NC(=O)c1cc2ccccc2nc1C(N)=O	none (no result: MbtI inh)
Cc1ccc(-c2nc(SC3CC(=O)N(c4ccccc4)C3=O)n[nH]2)cc1 (stereo not given)	none
CC1CCCN(C(=O)c2cc(=O)c3ccccc3o2)C1 (stereo not given)	none (no result: Mtb MenB inh)
C=CC1C[C@H]2CCC1C[C@@H]2C(O)c1ccnc2ccc(OC)cc12 (stereo not given in full)	none (no result: MbtI inh)
C=C1N(c2ccccc2C)C(=O)OC1(C)C	none
COc1ccc(NC(=O)C(C)n2nnc3sc(-c4ccccc4)cc3c2=O)cc1Cl (stereo not given)	PV pol inh 76 (no result: MbtI inh, Mtb MenB inh)
Cc1ccc(S(=O)(=O)c2nc(S(C)(=O)=O)sc2N2CCCC2)cc1	none
CCOC(=O)/C=C(\C)Sc1cc(=O)oc2ccccc12	PV pol inh 84
Cc1ccc(NC(=O)CSc2nc3n[nH]c(C)c3c(=N)n2-c2cccc(C)c2)cc1	none (no result: MbtI inh, Mtb MenB inh)
CCN1CCN(C(c2cccnc2)c2ccc3cccnc3c2O)CC1 (stereo not given)	PV pol inh 87.0, MbtI inh 88.6
S=C1Nc2cccc3cccc(c23)N1	none
Cc1cc(C)cc(NC(=S)NC(=O)C2CC2)c1	none
O=C1CCN(C(=O)/C=C/c2ccccc2)c2ccccc21	none
N#CCCn1c2c(c3ccccc31)CCc1ccccc1-2	none (no result: PV pol inh, Mtb MenB inh)
CCN(CC)c1ccc(NC(=S)NC(C)C)cc1	none
C#CCSc1n[nH]c(-c2ccccc2)n1	MbtI inh 82.7
c1ccc(Cn2cnnc2)cc1	none (no result: Mtb MenB inh)
Cc1ccc(N2C(=O)C3C4C=CC(CNC(=S)NCc5ccccc5)(O4)C3C2=O)cc1 (stereo not given)	none
O=C1C2CCCN2C(=S)N1C1CCCCC1 (stereo not given)	none
O=C(Nc1cccc(C(F)(F)F)c1)c1cccc(F)c1	none (no result: Mtb MenB inh)
Cc1ccc(S(=O)(=O)N(C)c2c(C)ccc(S(=O)(=O)n3nc(C)cc3C)c2C)cc1	Mtb MenB inh 39
O=c1oc2c(o1)=C(c1ccccc1)S(=O)(=O)C=2c1ccccc1	MbtI inh 58
CCN(CC)S(=O)(=O)c1ccc(Cl)c(C(=O)Oc2ccc(C)c(C)c2)c1	PV pol inh 45.0
COc1ccc(Nc2nc3ccc(Cl)cc3n3cnnc23)c(OC)c1	none
c1nc2c3sc4nc(N5CCOCC5)c5c(c4c3ncn2n1)CCC5	Mtb MenB inh 28
CCOC(=O)c1c(-c2cccs2)csc1NC(=O)CSc1ccccn1	none
O=C(O)/C=C/C(=O)N1CCN(c2ccc(C(F)(F)F)cn2)CC1	none
O=C(C1CC1)N(c1ccccc1)C1C=CS(=O)(=O)C1 (stereo not given)	none
Cc1ccc(S(=O)(=O)c2[nH]c(=S)sc2N2CCOCC2)cc1	MbtI inh 93.0 (no result: PV pol inh)
C=CCOCC(O)Cn1c(N)nc2c1c(=O)n(C)c(=O)n2C (stereo not given)	none
CN1CC(=O)NC(=O)C1	PV pol inh 84
CC1=N/C(=C/c2cc3ccccc3nc2Sc2ccc(C)cc2)C(=O)O1	none
COC(=O)c1sc(NC(=O)c2ccccc2)c(C(=O)OC)c1C	PV pol inh 68 (no result: MbtI inh)
CCN(CC)CC(=O)N1CCCC1=O	Mtb MenB inh 43
N#CC1=C(N)Oc2ccc3ccccc3c2C1c1ccccc1 (stereo not given)	none (no result: Mtb MenB inh)
CCn1cc2c(n1)-c1c(oc(C(=O)Nc3ccc(Cl)cc3)c1C)CC2	PV pol inh 88
Nc1ccc(S(=O)(=O)N2CC(=O)NC(=O)C2)cc1	none
FC(F)(F)CN(Cn1nc(-c2ccco2)oc1=S)Cn1nc(-c2ccco2)oc1=S	PV pol inh 76
O=C(SC1=NCCc2ccccc21)c1ccccc1	none
CC(=O)Nc1cc(S(=O)(=O)C(F)(F)F)ccc1C	none
N#CCn1c(Cc2ccccc2)nc2ccccc2c1=O	Mtb MenB inh 47.9
Cc1ccccc1N=Cc1ccco1	none
Fc1c(F)c(Oc2ccccc2)c(F)c(F)c1Oc1ccccc1	Mtb MenB inh 27
Cc1ccc(S(=O)(=O)n2nc(C)cc2C)cc1	none
Cc1cccc(N2CCC(N=CN(CCO)CCO)=N2)c1	none
c1coc(CNc2nc(C34CC5CC(CC(C5)C3)C4)cs2)c1	MbtI inh 59
Cc1cc(OC(=O)c2cc(-c3ccc4c(c3)OCCO4)on2)ccc1Cl	PV pol inh -17 (no result: MbtI inh, Mtb MenB inh)
CCOC(=O)C(C#N)=c1sc(=C(C#N)C(=O)OCC)s1	PV pol inh 88.0, MbtI inh 75.5
CCc1nnc2sc(-c3cccs3)nn12	none
Cc1cc(C)nc(SCCSc2nc(C)cc(C)n2)n1	Mtb MenB inh 33.9
N#Cc1cc[n+](CC(=O)c2cccs2)cc1	none
CCO/C(C)=N\Oc1cc(=O)oc2ccccc12	none
CCOC(=O)N1CCN(C(=O)CCN2C(=O)/C(=C\c3ccco3)SC2=S)CC1	none
O=C1CC(Nc2ccccc2)C(=O)N1c1ccccc1Cl (stereo not given)	none (no result: MbtI inh)

Screening data as filed in PubChem.
